# Screens deposited in PubChem by several laboratories.
# This is a sample that favours compounds with a hit; in the whole collection about 2.2% have one here.
# BaF3 tox: reduces parental Ba/F3 cell viability, JAK2V617F counter-screen. AID 1486. CellTiter-Glo ATP luminescence. 1.1% of 220,000 active. inhibition, % at 5.6 µM;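 active = inhibition above a per-campaign cutoff, the mean inhibition of all tested compounds plus 3 SD, cut at about 27% in these data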;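 note: 0% = DMSO wells and 100% = JAK Inhibitor I control wells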
# APP 5UTR inh: APP translation inhibition; inhibition, % at 2 µM; SH-SY5Y APP 5'UTR-luciferase reporter, luminescence; 0.82% of 190,000 active;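 active = inhibition above a set limit, derived from the sample mean plus 3 SD, cut at about 45% in these data; inconclusive = one replicate passes the limit while the other fails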
# aSyn UTR inh: 5' untranslated region of α-synuclein, MLPCN primary screen. alpha-synuclein 5'UTR reporter, inhibitor activity. inhibition, % (tested at 7.5 µM). 0.82% of 300,000 active. AID 1813; in the data active = inhibition above about 60%; inconclusive = no clear call, values can overlap the other calls;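 note: H4 neuroglioblastoma cells stably carrying SNCA 5'UTR luciferase fusion; 0% = DMSO wells and 100% = positive control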
# Ba/F3 V617F tox: reduce viability of Ba/F3 cells dependent on JAK2V617F | 1.1% of 220,000 active | inhibition, % at 5.6 µM | Ba/F3 EpoR-JAK2V617F viability, ATP luminescence;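 active = inhibition above the campaign mean plus 3 SD over all tested compounds, cut at about 24% in these data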;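 note: cytokine-independent growth of Ba/F3 cells driven by EpoR plus mutant JAK2; 0% = DMSO-treated cells and 100% = JAK inhibitor I control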
# IEC-6 tox: IEC-6 cytotoxicity, counter-screen for KLF5 inhibitors. luminescence viability. inhibition, % at 5 µM. 0.78% of 290,000 active; in the data active = inhibition above about 22%;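 note: 0% = plate median of test compound wells and 100% = cytotoxic reference compound wells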
# KLF5 inh: inhibitors of KLF5 expression; DLD-1 KLF5 promoter-luciferase reporter, luminescence; inhibition, % at 5 µM; 0.23% of 290,000 active;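 active = inhibition above a per-plate limit of that plate's mean compound inhibition plus 3 SD, cut at about 60% in these data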;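 note: 0% = DMSO wells and 100% = LY294002 at 200 µM; higher means less KLF5 promoter-driven luciferase light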
# Numbers without * were called inactive; u = inconclusive; x = no result given.
SMILES,BaF3 tox,APP 5UTR inh,aSyn UTR inh,Ba/F3 V617F tox,IEC-6 tox,KLF5 inh
CCOc1ccc(-c2cnc3n2CCC3)cc1,6.9,45.7*,2.8,0.2,-5.7,-34.0
Cc1cc(-c2cccs2)c(C#N)c(=S)[nH]1,63.3*,x,2.4,19.8,-3.0,-1.3
OCC1(CCCc2ccccc2)CCN(Cc2cnc(N3CCOCC3)s2)CC1,63.8*,-8.0,-56.8,-2.5,-2.5,-22.9
CCCC(=O)N(Cc1cc(=O)[nH]c2ccccc12)c1ccccc1C,x,x,23.1,x,-5.3,-39.7
COc1ccc(/C=N/NC(=O)c2ccn[nH]2)cc1COc1ccc([N+](=O)[O-])c(C)c1,2.2,x,18.7,-3.5,6.1,-43.5
CC1CCCCN1C(=O)NC1CC(=O)N(c2ccc3c(c2)OCCO3)C1 (stereo not given),x,x,-2.8,x,x,x
CC12CCC(=O)N1C(C(=O)Nc1ccc(Br)cc1Cl)CS2 (stereo not given),x,x,11.5,x,0.7,1.8
O=C(COC(=O)CCN1C(=O)/C(=C\C=C\c2ccccc2)SC1=S)Nc1cc(F)ccc1F,0.8,22.3,64.2*,-1.4,-8.3,-23.1
Cc1ccc2c(N)c(C)ccc2c1,5.2,-17.5,-37.8,5.5,6.3,-35.1
Cc1ccc2nc(NC(=O)CSCC(=O)OCC(=O)c3ccccc3)sc2c1,0.6,21.4,61.7*,-2.8,-5.3,4.0
COc1ccc(NC(=O)c2cn(-c3ccccc3)nc2-c2ccncc2)cc1,8.8,10.4,-25.2,1.8,-0.8,-33.5
COC(=O)c1ccc(OC)c(CN2CCCN(Cc3cc(C)ccc3C)S2(=O)=O)c1,x,x,6.1,x,-0.6,-44.1
Cc1ccc(-c2noc(CCC(=O)NCC3CCCO3)n2)cc1 (stereo not given),0.3,-6.6,-29.8,-1.2,-0.7,-35.8
CCOc1ccc2c(c1)OC1(CCC(C)C1)CC2=O (stereo not given),x,x,30.0,x,x,x
O=C(O)CCC(=O)NNc1nc2ccccc2nc1-c1ccccc1,90.0*,-7.8,-30.8,0.8,0.2,-49.5
CCN1CCN(C(=O)c2cc(COc3ccc(F)cc3F)on2)[C@@H](C)C1=O,x,x,8.1,x,3.7,-33.4
Cc1ccc(-c2cc(C(F)F)n3ncc(C(=O)N4CCc5ccccc54)c3n2)cc1,1.4,87.4*,25.2,2.6,5.2,-19.4
Cn1ccnc1C(=O)c1ccc(S(=O)(=O)N2CCCC2)cc1,7.2,-11.5,-27.0,-1.8,-3.3,-6.8
O=c1c2ccccc2sc2ccc(C#CC3(O)CCCCC3)cc12,x,x,103.8*,x,x,x
O=C1C2C3C=CC(CO)(O3)C2C(=O)N1c1ccccc1-c1ccccc1 (stereo not given),0.2,70.5*,x,2.7,8.2,-10.1
CC(=O)NNC(=O)c1[nH]c2ccc(Cl)cc2c1-c1ccccc1,-0.8,x,11.9,-1.2,-4.5,-8.5
Cc1nc2scc(-c3ccccc3)c2c(=O)n1N=C1C=CC(=O)C=C1,-9.9,80.5*,-18.9,49.3*,8.7,-25.6
COc1cc(C(=O)Oc2ccccc2/C=N/NC(=O)c2ccc(Cl)cc2)cc(OC)c1OC,8.7,39.9,56.9,-1.8,9.9,-18.5
Cc1ccc(Nc2c(-c3ccccn3)nc3cc(C)ccn23)cc1,0.4,59.8*,34.7,1.0,11.1,7.0
CCCCOc1ccc(CN=C(N)N)cc1Cl,35.2*,x,14.5,14.9,8.1,-14.8
SMILES,BaF3 tox,APP 5UTR inh,aSyn UTR inh,Ba/F3 V617F tox,IEC-6 tox,KLF5 inh
COCC1COS(=O)(=O)NC1(C)C (stereo not given),x,x,22.5,x,-2.0,-17.9
CCC(C)NC(=O)CSc1nc2c(sc(=S)n2Cc2ccco2)c(=O)n1-c1ccccc1 (stereo not given),4.7,67.8*,7.7,4.5,3.5,-8.9
O=C(N/N=C/c1cccnc1)c1ccc([N+](=O)[O-])cc1,0.8,4.5,14.2,-2.9,1.6,-13.4
COCCCNC(=O)CNC(=O)c1nn(-c2ccc(OC)c(Cl)c2)c(=O)c2ccccc12,x,x,6.1,x,1.8,-5.0
Cc1[nH][nH]c(=O)c1C=Nc1ccc(C(F)(F)F)cc1,4.4,77.2*,-77.4,3.1,0.9,-16.2
COc1cccc(NC(=O)Cn2c(=O)n(C)c(=O)c3sc4c(c32)COC(C)(C)C4)c1,x,x,12.8,x,3.1,-11.7
Cc1ccc(Nc2ncc(C(=O)NCCCN3CCN(C)CC3)c3ccccc23)cc1Cl,64.1*,10.5,3.9,65.2*,13.0,2.9
O=C1OC(Nc2nc(-c3ccc(F)cc3)cs2)c2ccccc21 (stereo not given),x,x,-0.6,x,17.6,5.4
CC(C)CC1CCCCC1OC(=O)C[N+]1(C)CCCCC1 (stereo not given),62.6*,-24.9,20.5,56.7*,0.5,-0.9
COC(=O)c1ccc(-n2c(C)cc(C(=O)CSc3cccc[n+]3[O-])c2C)cc1,2.1,-13.0,-5.9,0.3,7.5,6.4
CCCCCCc1cc2cc(C(=O)Nc3cccc(OC)c3)c(=O)oc2cc1O,3.4,-6.7,62.8*,-1.1,2.0,5.2
COc1ccc(C2NC(=O)NC(C)=C2[N+](=O)[O-])cc1 (stereo not given),x,x,-23.5,x,-5.8,-21.0
C=CCN(C(=O)Nc1ccc(Cl)cc1)C1CC(=O)N(c2ccc(OC)cc2)C1=O (stereo not given),1.6,47.4*,9.7,-6.1,0.9,-17.9
Cc1ccc(C(=O)c2cc([N+](=O)[O-])ccc2N2CCOCC2)cc1C,76.4*,93.3*,16.8,85.5*,5.5,5.6
CCOc1ccc(S(=O)(=O)N2CCCC(C(=O)NCc3cccnc3)C2)cc1Cl (stereo not given),x,x,24.2,x,-3.3,-17.4
Cc1ccc(OCC(=O)c2cc(C)n(-c3ccccc3)c2C)c([N+](=O)[O-])n1,6.1,28.6,67.9*,-0.8,8.6,-18.8
Cc1oc2c(c1C(=O)O)C(=O)c1ccccc1C2=O,18.7,-12.4,-62.0,5.5,-13.8,-10.9
O=C(N/N=C/c1cccc([N+](=O)[O-])c1)C(=O)N1CCCCCC1,x,x,-15.3,x,-3.0,-15.8
CNc1ccccc1C(C)(C)c1cc(-c2cccc(OC)c2)no1,56.4*,3.2,15.6,47.9*,-0.7,-18.5
Cc1ccc(Nc2c(-c3ccccn3)nc3ccc(C)cn23)cc1,1.6,60.0*,35.6,4.5,-1.4,6.1
COCCC(=O)N1CCC(Oc2ccc(C(=O)N3CCC[C@H]3CO)cc2)CC1,x,x,-2.3,x,-5.6,-21.6
COc1ccc(C(C)=O)cc1COC(=O)CNC(=O)c1cc(C)cc(C)c1,38.3*,2.6,-13.8,69.6*,3.8,-12.5
COc1cc2c(cc1OC)CN(C(=S)Nc1ccccc1)CC2,33.1*,-7.4,-3.6,4.2,-3.1,-10.1
CCN(CC)CCNC(=O)c1ccc(Cl)c(S(=O)(=O)Nc2ccccc2OC)c1,2.2,-9.2,8.6,1.1,1.6,5.4
O=[N+]([O-])c1ccc(N/N=C/c2c[nH]c3ccccc23)cc1,31.9*,8.2,-138.7,52.2*,11.3,-11.4
COc1ccc(/C=C/c2cc(-c3ccc(C)cc3)o[n+]2C)cc1,93.4*,-1.1,89.2*,101.0*,2.4,50.0
COc1ccc(C([O-])=Nc2ccc[n+](-c3nc4ccccc4nc3NS(=O)(=O)c3ccccc3)c2)cc1,-2.3,x,83.7*,-3.9,-2.3,6.2
NS(=O)(=O)c1cccc(NC(=O)CSc2nnc(-c3ccccc3F)n2C2CC2)c1,1.6,x,-3.8,-0.2,-4.1,-16.6
